# Test results as given in ChEMBL document CHEMBL2218924, “A broad activity screen in support of a chemogenomic map for kinase signalling research and drug discovery” (Biochem J, 2013).
# Key:
# [1] = target: T1, Serine/threonine-protein kinase TBK1 (Homo sapiens) (UniProt Q9UHD2); settings: at 10 µM
# T1 sequence (whole entry): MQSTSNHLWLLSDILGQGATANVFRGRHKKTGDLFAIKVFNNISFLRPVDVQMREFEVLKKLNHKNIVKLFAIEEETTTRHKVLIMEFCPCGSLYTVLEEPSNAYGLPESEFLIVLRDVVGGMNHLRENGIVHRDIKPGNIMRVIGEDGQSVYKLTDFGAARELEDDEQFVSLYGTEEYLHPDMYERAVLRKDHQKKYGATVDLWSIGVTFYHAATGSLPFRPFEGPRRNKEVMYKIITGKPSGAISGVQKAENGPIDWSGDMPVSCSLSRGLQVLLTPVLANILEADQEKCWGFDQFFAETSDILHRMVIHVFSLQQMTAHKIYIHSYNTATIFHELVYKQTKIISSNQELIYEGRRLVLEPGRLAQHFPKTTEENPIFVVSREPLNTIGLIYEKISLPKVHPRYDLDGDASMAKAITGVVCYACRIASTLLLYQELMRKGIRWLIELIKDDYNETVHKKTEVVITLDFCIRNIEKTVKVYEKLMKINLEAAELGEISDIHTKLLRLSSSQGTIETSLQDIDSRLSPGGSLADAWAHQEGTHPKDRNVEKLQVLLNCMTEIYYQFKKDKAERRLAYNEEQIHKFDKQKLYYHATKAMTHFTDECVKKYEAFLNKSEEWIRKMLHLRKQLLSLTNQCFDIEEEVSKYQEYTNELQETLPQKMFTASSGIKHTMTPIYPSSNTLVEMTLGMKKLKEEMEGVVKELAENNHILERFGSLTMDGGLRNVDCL
# [2] = target: T2, TGF-beta receptor type-1 (Homo sapiens) (UniProt P36897); settings: at 1 µM
# T2 sequence (whole entry): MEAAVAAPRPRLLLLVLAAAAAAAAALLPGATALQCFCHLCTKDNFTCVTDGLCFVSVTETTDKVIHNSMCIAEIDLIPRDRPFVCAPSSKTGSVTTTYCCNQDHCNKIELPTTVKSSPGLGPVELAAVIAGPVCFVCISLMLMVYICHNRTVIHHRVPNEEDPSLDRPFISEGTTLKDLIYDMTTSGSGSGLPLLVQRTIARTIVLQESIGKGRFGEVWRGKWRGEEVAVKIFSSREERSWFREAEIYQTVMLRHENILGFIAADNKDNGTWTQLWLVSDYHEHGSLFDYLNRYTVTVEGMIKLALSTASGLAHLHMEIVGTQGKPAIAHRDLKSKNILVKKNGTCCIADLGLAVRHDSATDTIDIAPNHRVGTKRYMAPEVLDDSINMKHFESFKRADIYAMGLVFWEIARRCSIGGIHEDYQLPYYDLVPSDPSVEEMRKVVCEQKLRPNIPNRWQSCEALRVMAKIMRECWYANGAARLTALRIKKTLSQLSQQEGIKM
# [3] = target: T2, TGF-beta receptor type-1 (Homo sapiens); settings: at 10 µM
# [4] = target: Insulin-like growth factor 1 receptor (Homo sapiens) (UniProt P08069); settings: at 1 µM
# [5] = target: Insulin-like growth factor 1 receptor (Homo sapiens) (UniProt P08069); settings: at 10 µM
# [6] = target: T3, Inhibitor of nuclear factor kappa-B kinase subunit alpha (Homo sapiens) (UniProt O15111); settings: at 1 µM
# T3 sequence (whole entry): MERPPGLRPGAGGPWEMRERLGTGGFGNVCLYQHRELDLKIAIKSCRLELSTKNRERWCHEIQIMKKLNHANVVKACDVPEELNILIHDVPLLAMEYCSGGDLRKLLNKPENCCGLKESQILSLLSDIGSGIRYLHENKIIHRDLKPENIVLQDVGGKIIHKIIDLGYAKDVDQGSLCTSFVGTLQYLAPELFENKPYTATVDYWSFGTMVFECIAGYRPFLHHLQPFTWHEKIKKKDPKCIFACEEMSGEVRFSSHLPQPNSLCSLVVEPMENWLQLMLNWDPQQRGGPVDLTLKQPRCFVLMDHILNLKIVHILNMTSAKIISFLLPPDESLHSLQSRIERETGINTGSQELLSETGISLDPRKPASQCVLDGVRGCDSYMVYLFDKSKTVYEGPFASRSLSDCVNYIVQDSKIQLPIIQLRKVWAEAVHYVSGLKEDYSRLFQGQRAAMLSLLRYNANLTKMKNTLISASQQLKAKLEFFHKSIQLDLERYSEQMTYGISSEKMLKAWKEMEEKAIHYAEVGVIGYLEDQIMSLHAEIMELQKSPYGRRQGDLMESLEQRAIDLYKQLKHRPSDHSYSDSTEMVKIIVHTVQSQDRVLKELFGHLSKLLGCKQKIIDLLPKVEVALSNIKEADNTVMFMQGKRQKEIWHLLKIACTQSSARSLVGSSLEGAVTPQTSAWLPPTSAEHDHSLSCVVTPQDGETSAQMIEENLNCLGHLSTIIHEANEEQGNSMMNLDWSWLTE
# [7] = target: T3, Inhibitor of nuclear factor kappa-B kinase subunit alpha (Homo sapiens); settings: at 10 µM
# [8] = target: T4, Inhibitor of nuclear factor kappa-B kinase subunit beta (Homo sapiens) (UniProt O14920); settings: at 1 µM
# T4 sequence (whole entry): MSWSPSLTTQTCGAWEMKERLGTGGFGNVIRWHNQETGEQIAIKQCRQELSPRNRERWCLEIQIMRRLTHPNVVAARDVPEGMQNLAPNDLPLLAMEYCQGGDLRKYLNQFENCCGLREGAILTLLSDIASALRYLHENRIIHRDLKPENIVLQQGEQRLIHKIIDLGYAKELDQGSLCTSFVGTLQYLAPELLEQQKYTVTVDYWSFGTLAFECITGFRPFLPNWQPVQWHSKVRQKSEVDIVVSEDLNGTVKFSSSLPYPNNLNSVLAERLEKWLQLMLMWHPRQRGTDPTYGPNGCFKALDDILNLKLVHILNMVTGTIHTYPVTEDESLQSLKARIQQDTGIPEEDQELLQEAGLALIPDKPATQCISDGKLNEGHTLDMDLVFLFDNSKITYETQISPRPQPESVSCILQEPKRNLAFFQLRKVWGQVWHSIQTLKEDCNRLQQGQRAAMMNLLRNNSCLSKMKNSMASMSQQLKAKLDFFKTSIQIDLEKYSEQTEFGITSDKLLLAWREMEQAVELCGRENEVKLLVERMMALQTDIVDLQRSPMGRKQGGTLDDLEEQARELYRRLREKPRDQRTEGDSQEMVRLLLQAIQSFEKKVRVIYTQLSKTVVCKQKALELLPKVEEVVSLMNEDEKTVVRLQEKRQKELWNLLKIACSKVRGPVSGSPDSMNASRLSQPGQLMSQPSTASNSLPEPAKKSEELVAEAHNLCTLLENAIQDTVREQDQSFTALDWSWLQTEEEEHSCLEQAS
# [9] = target: T4, Inhibitor of nuclear factor kappa-B kinase subunit beta (Homo sapiens); settings: at 10 µM
# [10] = target: Insulin receptor (Homo sapiens) (UniProt P06213); settings: at 1 µM
# Chain of Insulin receptor (Homo sapiens) (P06213 28-758 limits assumed): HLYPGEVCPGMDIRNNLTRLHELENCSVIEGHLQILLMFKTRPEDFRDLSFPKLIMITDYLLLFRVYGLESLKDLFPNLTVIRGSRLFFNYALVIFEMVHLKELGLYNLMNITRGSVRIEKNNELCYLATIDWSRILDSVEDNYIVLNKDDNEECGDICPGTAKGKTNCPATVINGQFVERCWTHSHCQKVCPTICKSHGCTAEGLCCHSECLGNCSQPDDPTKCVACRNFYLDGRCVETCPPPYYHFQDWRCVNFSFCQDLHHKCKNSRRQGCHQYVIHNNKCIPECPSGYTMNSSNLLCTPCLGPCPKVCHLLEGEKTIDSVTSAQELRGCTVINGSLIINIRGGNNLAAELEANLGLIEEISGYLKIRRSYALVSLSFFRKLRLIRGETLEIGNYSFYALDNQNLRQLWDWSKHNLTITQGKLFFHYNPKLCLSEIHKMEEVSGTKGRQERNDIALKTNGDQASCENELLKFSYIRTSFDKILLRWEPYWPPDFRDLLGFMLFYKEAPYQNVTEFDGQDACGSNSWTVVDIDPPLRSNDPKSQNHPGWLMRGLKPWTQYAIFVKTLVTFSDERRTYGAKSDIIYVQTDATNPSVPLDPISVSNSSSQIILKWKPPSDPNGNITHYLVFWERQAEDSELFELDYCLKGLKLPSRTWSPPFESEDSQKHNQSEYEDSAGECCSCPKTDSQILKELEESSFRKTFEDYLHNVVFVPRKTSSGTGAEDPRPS
# Chain of Insulin receptor (Homo sapiens) (P06213 763-1382 limits assumed): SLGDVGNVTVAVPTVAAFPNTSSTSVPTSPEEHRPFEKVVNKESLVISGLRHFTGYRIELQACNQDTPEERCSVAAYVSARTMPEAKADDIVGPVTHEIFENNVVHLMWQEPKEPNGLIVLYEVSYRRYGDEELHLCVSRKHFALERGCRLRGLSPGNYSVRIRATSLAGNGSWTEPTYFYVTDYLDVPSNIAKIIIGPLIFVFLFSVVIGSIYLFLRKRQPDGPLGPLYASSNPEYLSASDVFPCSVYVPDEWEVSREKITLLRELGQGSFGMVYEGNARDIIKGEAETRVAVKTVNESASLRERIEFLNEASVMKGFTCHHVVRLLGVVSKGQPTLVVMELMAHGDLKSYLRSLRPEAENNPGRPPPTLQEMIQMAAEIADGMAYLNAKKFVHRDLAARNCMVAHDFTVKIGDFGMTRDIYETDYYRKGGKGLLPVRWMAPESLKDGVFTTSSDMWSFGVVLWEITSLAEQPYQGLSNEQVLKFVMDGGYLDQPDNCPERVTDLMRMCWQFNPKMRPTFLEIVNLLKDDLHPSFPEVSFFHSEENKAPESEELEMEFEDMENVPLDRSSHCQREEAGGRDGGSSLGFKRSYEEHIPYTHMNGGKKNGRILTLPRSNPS
# Chain of Insulin-like growth factor 1 receptor (Homo sapiens) (P08069 31-736 limits assumed): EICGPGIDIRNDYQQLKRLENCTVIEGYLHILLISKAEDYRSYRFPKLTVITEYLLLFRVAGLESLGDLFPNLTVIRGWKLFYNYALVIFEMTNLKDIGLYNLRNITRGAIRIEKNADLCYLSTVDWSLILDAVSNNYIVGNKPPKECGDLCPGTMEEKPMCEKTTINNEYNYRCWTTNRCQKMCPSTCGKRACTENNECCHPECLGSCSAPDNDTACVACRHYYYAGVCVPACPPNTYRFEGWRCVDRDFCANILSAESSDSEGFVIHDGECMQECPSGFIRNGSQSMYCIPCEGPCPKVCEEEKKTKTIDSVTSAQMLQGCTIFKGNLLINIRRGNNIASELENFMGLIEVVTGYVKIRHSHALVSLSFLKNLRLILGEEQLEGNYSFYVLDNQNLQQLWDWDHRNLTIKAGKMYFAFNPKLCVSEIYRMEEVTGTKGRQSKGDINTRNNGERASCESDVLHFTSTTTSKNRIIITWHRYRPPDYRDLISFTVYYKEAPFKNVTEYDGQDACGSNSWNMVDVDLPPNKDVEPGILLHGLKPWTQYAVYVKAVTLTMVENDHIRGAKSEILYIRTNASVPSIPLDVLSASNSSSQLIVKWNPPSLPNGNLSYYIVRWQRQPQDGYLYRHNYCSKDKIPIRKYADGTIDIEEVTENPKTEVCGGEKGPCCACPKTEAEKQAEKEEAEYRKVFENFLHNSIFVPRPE
# Chain of Insulin-like growth factor 1 receptor (Homo sapiens) (P08069 741-1367 limits assumed): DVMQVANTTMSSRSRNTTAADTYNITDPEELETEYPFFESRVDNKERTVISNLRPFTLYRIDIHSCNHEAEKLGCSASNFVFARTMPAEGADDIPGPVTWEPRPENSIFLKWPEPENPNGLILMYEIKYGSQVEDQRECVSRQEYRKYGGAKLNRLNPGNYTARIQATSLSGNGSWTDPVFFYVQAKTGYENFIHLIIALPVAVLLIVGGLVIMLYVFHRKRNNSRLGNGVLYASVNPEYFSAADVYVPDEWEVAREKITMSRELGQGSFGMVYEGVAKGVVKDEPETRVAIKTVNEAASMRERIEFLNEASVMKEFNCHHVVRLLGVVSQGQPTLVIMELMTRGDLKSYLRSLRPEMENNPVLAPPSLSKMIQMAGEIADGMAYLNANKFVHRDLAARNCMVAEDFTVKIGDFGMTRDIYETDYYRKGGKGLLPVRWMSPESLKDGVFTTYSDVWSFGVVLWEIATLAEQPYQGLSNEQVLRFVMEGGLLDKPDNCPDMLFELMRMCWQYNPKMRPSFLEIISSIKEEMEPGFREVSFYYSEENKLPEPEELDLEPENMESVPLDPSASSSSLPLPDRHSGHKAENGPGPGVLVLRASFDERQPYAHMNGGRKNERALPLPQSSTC
compound,measurement,setting,value
CC(C)c1nn(-c2c(Cl)cccc2Cl)c2nc(Cc3ccc(OCCO)cc3)[nH]c(=O)c12,residual activity,[1],63%
same,residual activity,[2],94%
same,residual activity,[3],86%
same,residual activity,[4],105%
same,residual activity,[5],107%
same,residual activity,[6],99%
same,residual activity,[7],90%
same,residual activity,[8],109%
same,residual activity,[9],100%
same,residual activity,[10],85%
